Some test systems named below: SK-MEL-2 melanoma; SN12C renal; UO-31 renal; TK-10 renal; ACHN renal; CAKI-1 renal; A498 renal; CCRF-CEM leukemia; MOLT-4 leukemia; RPMI-8226 leukemia; OVCAR-8 ovarian; OVCAR-5 ovarian; OVCAR-4 ovarian; SK-OV-3 ovarian; IGROV1 ovarian; HS 578T breast; NCI/ADR-RES ovarian; SR leukemia; OVCAR-3 ovarian; EKVX NSCLC.
Common to all, as to experiment: NCI-60 one-dose screen, 48 h (100 = growth as untreated, 0 = no growth, -100 = all killed)
Holding throughout (settings): 10 µM unless noted

About 83,000 compounds went through this panel and 20% of them were active in at least one assay; those are over-represented in the sample as a whole.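 Step 1: grow cells in 96-well plates. Step 2: add test compound at a single concentration. Step 3: incubate 48 h. Step 4: record percent growth.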 Values without a mark were called inactive. Active and inactive are the calls of the source. How the source made its calls: active means growth percent below 10; inactive means the rest.

In the case of `COc1ccc2c(c1)c(-c1ccc(-c3cn(C)c4ccc(OC)cc34)o1)cn2C`, the growth with SK-MEL-2 melanoma is 45%; in the test with SN12C renal, 75.8%; in the test on UO-31 renal, -8.28% (active); in the test on TK-10 renal, 83.3%; with ACHN renal, 36.3%; in the test on CAKI-1 renal, 37.2%. Also, the growth with A498 renal was 85.3%; in the test on CCRF-CEM leukemia, 61.8%; in the test with MOLT-4 leukemia, 63.5%; in the test with RPMI-8226 leukemia, 25.5%; in the test with OVCAR-8 ovarian, 39.4%; in the test on OVCAR-5 ovarian it was 36.8%. In addition, the growth was -42.3% (active) in the test with OVCAR-4 ovarian; 93.4% in the test with SK-OV-3 ovarian; 70.2% in the test on IGROV1 ovarian; -31.2% (active) in the test on HS 578T breast; 38.7% in the test with NCI/ADR-RES ovarian.

As to `NCCCNc1nc2ccccc2c2c(=O)c3cc(F)cc(Cl)c3sc12`, the growth was 105% with SK-MEL-2 melanoma; 82.7% in the test on SN12C renal; 58.4% in the test on UO-31 renal; 106% in the test on TK-10 renal; 61.9% in the test with ACHN renal; 63.1% in the test with CAKI-1 renal. For the same compound, the growth with A498 renal is 66.3%; in the test with CCRF-CEM leukemia, 6.83% (active); with MOLT-4 leukemia, 77.7%; with SR leukemia, -17.3% (active); with OVCAR-8 ovarian, 5.77% (active); in the test with OVCAR-5 ovarian, 96.6%. Moreover, the growth in the test with OVCAR-4 ovarian is -65.3% (active); in the test with SK-OV-3 ovarian, 102%; with IGROV1 ovarian, 80%; in the test on OVCAR-3 ovarian it was 102%; in the test with HS 578T breast, 88.3%; in the test on NCI/ADR-RES ovarian, 85.5%.

For `COc1cccc2c(=O)c3c(sc12)c(NCCCN)nc1ccccc13`, the growth is 103% with SK-MEL-2 melanoma; 48.4% with SN12C renal; 27.7% with UO-31 renal; 65.6% in the test with TK-10 renal; 29.4% with ACHN renal; 27.5% with CAKI-1 renal. Moreover, the growth in the test with A498 renal was 25.2%; with CCRF-CEM leukemia it was 14.7%; with MOLT-4 leukemia, 8.43% (active); in the test with OVCAR-8 ovarian, 34.8%; in the test with OVCAR-5 ovarian, 77.9%; in the test with OVCAR-4 ovarian it was 21.8%. For the same compound, the growth in the test on SK-OV-3 ovarian was 64.7%; with IGROV1 ovarian, 39.3%; in the test on OVCAR-3 ovarian it was 39.1%; in the test on HS 578T breast, 60%; in the test with NCI/ADR-RES ovarian it was 46%.

For `CSc1ccc2c(c1)c(CCN)c(C)n2Cc1ccc(Cl)c(Cl)c1`, the growth was -66.1% (active) in the test with SK-MEL-2 melanoma; -80.2% (active) with SN12C renal; -91% (active) in the test with UO-31 renal; -80.4% (active) with TK-10 renal; -85.5% (active) with ACHN renal; -92.5% (active) with CAKI-1 renal. In addition, the growth in the test with A498 renal was -91.8% (active); with CCRF-CEM leukemia it was -56.2% (active); in the test on MOLT-4 leukemia, -64.6% (active); in the test on SR leukemia it was -61.6% (active); with OVCAR-8 ovarian, -60.8% (active); in the test on OVCAR-5 ovarian, -58.2% (active). Further, the growth in the test with OVCAR-4 ovarian is -93.2% (active); in the test on SK-OV-3 ovarian, -91.2% (active); in the test with OVCAR-3 ovarian, -88.4% (active); in the test on HS 578T breast, -39.2% (active); in the test on NCI/ADR-RES ovarian it was -87.8% (active).

On to `Cc1ccc(C(C)C)cc1C(=O)C[n+]1ccccc1`, for which the growth with SK-MEL-2 melanoma is 107%; in the test with SN12C renal it was 102%; in the test with UO-31 renal, 87.5%; in the test with TK-10 renal, 103%; with ACHN renal, 95.6%; in the test on CAKI-1 renal, 99.6%. The growth in the test on A498 renal was 81.5%; in the test on CCRF-CEM leukemia, 113%; in the test on MOLT-4 leukemia, 88.4%; in the test with SR leukemia, 86.1%; in the test with RPMI-8226 leukemia it was 114%; in the test on OVCAR-5 ovarian it was 91.1%. Besides, the growth in the test on OVCAR-4 ovarian was 101%; with SK-OV-3 ovarian it was 97.7%; with IGROV1 ovarian, 98.6%; in the test with OVCAR-3 ovarian, 101%; in the test on HS 578T breast, 100%; in the test with NCI/ADR-RES ovarian, 107%.

For the compound `CC(C)(C)NC(=O)C(OC(=O)c1cccc(Cl)c1)c1ccc(Cl)cc1` (stereo not drawn), the growth in the test with EKVX NSCLC was 109%; with SN12C renal it was 101%; in the test on UO-31 renal, 90.1%; in the test with TK-10 renal, 93.2%; in the test with ACHN renal it was 107%; in the test with CAKI-1 renal it was 99.3%. The growth is 83.1% in the test with A498 renal; 103% in the test on CCRF-CEM leukemia; 107% in the test with MOLT-4 leukemia; 103% in the test with SR leukemia; 102% with RPMI-8226 leukemia; 94.5% with OVCAR-5 ovarian. Also, the growth is 105% with OVCAR-4 ovarian; 93.1% with SK-OV-3 ovarian; 104% in the test on IGROV1 ovarian; 103% in the test on OVCAR-3 ovarian; 110% in the test on HS 578T breast; 101% in the test with NCI/ADR-RES ovarian.

In the case of `O=C(Oc1cccc2ccccc12)Oc1cccc2ccccc12`, the growth with SK-MEL-2 melanoma is 104%; with SN12C renal it was 97.2%; in the test with UO-31 renal it was 55%; in the test with TK-10 renal it was 139%; in the test on ACHN renal, 98%; in the test on CAKI-1 renal, 86.8%. In addition, the growth was 107% with A498 renal; 88.7% with CCRF-CEM leukemia; 93.2% with MOLT-4 leukemia; 113% in the test on RPMI-8226 leukemia; 107% with OVCAR-8 ovarian; 103% in the test with OVCAR-5 ovarian. Besides, the growth was 113% in the test with OVCAR-4 ovarian; 102% in the test on SK-OV-3 ovarian; 73.6% in the test on IGROV1 ovarian; 79.4% with OVCAR-3 ovarian; 106% in the test with HS 578T breast; 103% with NCI/ADR-RES ovarian.

In the case of `O=c1c2cccc(Cl)c2sc2c(NCCCNCCO)nc3ccccc3c12`, the growth with SK-MEL-2 melanoma is 104%; with SN12C renal, 39.1%; with UO-31 renal, 12.5%; in the test with TK-10 renal, 39.1%; in the test on ACHN renal, 10.3%; with CAKI-1 renal it was -46.9% (active). The growth with A498 renal was 10.8%; in the test with CCRF-CEM leukemia, -14.6% (active); with MOLT-4 leukemia, -40.3% (active); in the test with SR leukemia, -51.2% (active); with OVCAR-8 ovarian it was 27%; in the test with OVCAR-5 ovarian it was 62.5%. For the same compound, the growth in the test with OVCAR-4 ovarian is 11.1%; in the test on SK-OV-3 ovarian it was 53.2%; in the test with IGROV1 ovarian it was 15.3%; in the test on OVCAR-3 ovarian it was -7.4% (active); in the test with HS 578T breast it was 20.3%; with NCI/ADR-RES ovarian it was 38.4%.

For the compound `COc1ccc(C(=O)n2nc(-c3ccccc3)nc2N)cc1OC`, the growth in the test on SK-MEL-2 melanoma is 103%; in the test with SN12C renal it was 90.5%; in the test with UO-31 renal it was 70.5%; in the test with TK-10 renal, 112%; in the test with ACHN renal it was 82.4%; in the test on CAKI-1 renal it was 84.3%. The growth in the test with A498 renal was 83.7%; in the test with CCRF-CEM leukemia, 86.8%; in the test with MOLT-4 leukemia it was 87.8%; with SR leukemia it was 80.6%; with RPMI-8226 leukemia, 92.1%; in the test on OVCAR-5 ovarian it was 96.7%. The growth in the test on OVCAR-4 ovarian was 90.9%; with SK-OV-3 ovarian, 80.8%; with OVCAR-3 ovarian, 94.5%; with HS 578T breast, 92.1%; in the test on NCI/ADR-RES ovarian it was 96.5%.

The record behind these values is PubChem BioAssay (NCI).
